The nature of assay [1]: viability loss with induced miR-34 in A549 – imaging, A549 dox-inducible miR-34, nuclei and caspase counts, primary screen (AID 1347080). As to conditions: A549 miR-34 inducible, Hoechst nuclei count, 48 h.
Assay [2] is described as follows: MELAS cybrid and Rieske KO viability enhancers – cell-based, MELAS cybrids, Rieske KO mouse fibroblasts, CellTiter-Glo, primary screen (AID 1508586;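 active = mean z-score across replicates of 1.96 or higher in either the MELAS or the Rieske mutant cell line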;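 also: z relative to plate mean and SD of compound and empty wells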). To be noted: low glucose. In general terms: In ATP-based viability assays light output follows the ATP content of the culture.
[3] abbreviates: stronger effect = lower value, cell number ratio, induced over uninduced.
The mark [4] stands for this setting: measured here: relative caspase fold change +Dox/-Dox.
The mark [5] stands for this setting: measured here: total cells with miR-34 induction, stronger effect = lower value.
Setting [6] is: measured here: total cells without miR-34 induction.
Setting [7] is: MELAS cybrid survival, CellTiter-Glo 48 h, stronger effect = higher value.
[8] abbreviates: Rieske KO mouse fibroblast survival, CellTiter-Glo 72 h.

Active and inactive are the calls of the source.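 The calls were made as follows, unless noted: active = compounds whose cell count with miR-34 switched on is under 0.7 times the count with it off; inactive = the rest.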
Also: test concentration not given here.

`CC(C)(Cc1ccc2ccccc2c1)NCC(O)COc1cccc(Cl)c1C#N` (stereo unspecified): the fold change in assay [1] (setting [3]) is 0.92 (inactive); in assay [1] (setting [4]) it was 0.745. In addition, the cell count stood at 8560 in assay [1] (setting [5]) and 9310 in assay [1] (setting [6]). Besides, the z-score in assay [2] (setting [7]) is -0.327 (inactive); in assay [2] (setting [8]), 0.584.

Consider `O=C(O)CCCCC1SC[C@@H]2NC(=O)N[C@H]12` (stereo partly specified), for which the values for the fold change in assay [1] (setting [3]) and in assay [1] (setting [4]) were 0.883 (inactive) and 0.431, respectively. Moreover, the cell count in assay [1] (setting [5]) amounted to 8160; in assay [1] (setting [6]) it was 9250. Further, the z-score is -0.0238 (inactive) in assay [2] (setting [7]) and -0.137 in assay [2] (setting [8]).

For the compound `CC(=O)C1CC[C@H]2[C@@H]3CC=C4CC(O)CC[C@]4(C)[C@@H]3CC[C@]12C` (stereo partly specified), the fold change in assay [1] (setting [3]) was 0.983 (inactive); in assay [1] (setting [4]) it was 0.867. Besides, the results for the cell count in assay [1] (setting [5]) and in assay [1] (setting [6]) were 7780 and 7910, respectively. Moreover, the z-score in assay [2] (setting [7]) was -0.328 (inactive); in assay [2] (setting [8]), 0.251.

As for `Cc1c(O)cccc1C(=O)NC(CSc1ccccc1)C(O)CN1C[C@H]2CCCC[C@H]2CC1C(=O)NC(C)(C)C` (stereo partly specified), the fold change in assay [1] (setting [3]) is 0.999 (inactive); in assay [1] (setting [4]), 0.485. The cell count in assay [1] (setting [5]) and in assay [1] (setting [6]) was 7710 each time. In addition, the z-score in assay [2] (setting [7]) was -0.177 (inactive); in assay [2] (setting [8]), -0.0438.

As for `CCC(C)C(NC(=O)C(CCC(=O)O)NC(=O)C(CC(C)C)NC(=O)C1CN=C(C(N)C(C)C)S1)C(=O)NC1CCCCNC(=O)C(CC(N)=O)NC(=O)C(CC(=O)O)NC(=O)C(Cc2cnc[nH]2)NC(=O)C(Cc2ccccc2)NC(=O)C(C(C)CC)NC(=O)C(CCCN)NC1=O` (stereo unspecified), the fold change in assay [1] (setting [3]) was 1.05 (inactive); in assay [1] (setting [4]), 0.927. Moreover, the cell count in assay [1] (setting [5]) came out at 7610; in assay [1] (setting [6]), 7240. Further, the z-score is -0.25 (inactive) in assay [2] (setting [7]) and -0.261 in assay [2] (setting [8]).

`CC(C)(Oc1ccc(Cl)cc1)C(=O)OCCOC(=O)c1cccnc1`: the fold change was 0.919 (inactive) in assay [1] (setting [3]) and 0.391 in assay [1] (setting [4]). Moreover, the cell count came to 8570 in assay [1] (setting [5]) and 9330 in assay [1] (setting [6]). The z-score in assay [2] (setting [7]) was -0.212 (inactive); in assay [2] (setting [8]), -0.266.

In the case of `Cc1cc(Nc2nc(NC(C)c3ncc(F)cn3)ncc2Cl)n[nH]1` (stereo unspecified), the fold change in assay [1] (setting [3]) is 1.07 (inactive); in assay [1] (setting [4]) it was 1.17. Further, the cell count in assay [1] (setting [5]) turned out to be 1380; in assay [1] (setting [6]), 1290. Further, the figures for the z-score in assay [2] (setting [7]) and in assay [2] (setting [8]) were 0.54 (inactive) and -3.57, respectively.

For `COC(=O)C1C(OC)C(OC(=O)c2cc(OC)c(OC)c(OC)c2)C[C@@H]2CN3CCc4c([nH]c5cc(OC)ccc45)[C@H]3C[C@H]12` (stereo partly specified), the fold change in assay [1] (setting [3]) was 0.925 (inactive); in assay [1] (setting [4]), 0.845. In addition, the cell count in assay [1] (setting [5]) was determined as 7190; in assay [1] (setting [6]), 7770. Moreover, the results for the z-score in assay [2] (setting [7]) and in assay [2] (setting [8]) were -0.484 (inactive) and 0.995, respectively.

As for `Cc1cc2c(C(=O)NCC(C)c3ccccc3)c(O)c(O)cc2c(O)c1-c1c(C)cc2c(C(=O)NCC(C)c3ccccc3)c(O)c(O)cc2c1O` (stereo unspecified), the fold change in assay [1] (setting [3]) is 1.07 (inactive); in assay [1] (setting [4]), 0.503. For the same compound, the cell count worked out at 2050 in assay [1] (setting [5]) and 1910 in assay [1] (setting [6]). In addition, the z-score is -0.836 (inactive) in assay [2] (setting [7]) and -6.52 in assay [2] (setting [8]).

Take `CC(C)CC(NC(=O)CNC(=O)c1cc(Cl)ccc1Cl)B1OC(=O)CC(CC(=O)O)(C(=O)O)O1` (stereo unspecified): the values for the fold change in assay [1] (setting [3]) and in assay [1] (setting [4]) were 0.814 (inactive) and 0.899, respectively. Further, the cell count in assay [1] (setting [5]) was 1600; in assay [1] (setting [6]) it was 1960. Moreover, the z-score in assay [2] (setting [7]) was -0.37 (inactive); in assay [2] (setting [8]), -3.79.

For the compound `NC(=O)Nc1cc(-c2cccc(F)c2)sc1C(=O)NC1CCCNC1` (stereo unspecified), the fold change is 1.01 (inactive) in assay [1] (setting [3]) and 0.785 in assay [1] (setting [4]). The cell count was 866 in assay [1] (setting [5]) and 858 in assay [1] (setting [6]). Besides, the z-score in assay [2] (setting [7]) is -0.543 (inactive); in assay [2] (setting [8]) it was -2.7.

Regarding `COC(=O)NC(C)CNc1nccc(-c2cn(C(C)C)nc2-c2cc(Cl)cc(NS(C)(=O)=O)c2F)n1` (stereo unspecified), the fold change in assay [1] (setting [3]) was 0.982 (inactive); in assay [1] (setting [4]) it was 0.272. Further, the figures for the cell count in assay [1] (setting [5]) and in assay [1] (setting [6]) were 5200 and 5290, respectively. In addition, the figures for the z-score in assay [2] (setting [7]) and in assay [2] (setting [8]) were 0.61 (inactive) and 1.4, respectively.

As for `CC(=O)OCC(=O)[C@]12OC(C)(C)OC1C[C@H]1[C@@H]3CC(F)C4=CC(=O)C=C[C@]4(C)[C@]3(F)C(O)C[C@@]12C` (stereo partly specified), the fold change was 0.819 (inactive) in assay [1] (setting [3]) and 1.14 in assay [1] (setting [4]). Further, the cell count was 5400 in assay [1] (setting [5]) and 6590 in assay [1] (setting [6]). The z-score was -0.325 (inactive) in assay [2] (setting [7]) and -0.647 in assay [2] (setting [8]).

As for `CCCCC(=O)OC1CC[C@H]2[C@@H]3CCc4cc(O)ccc4[C@@H]3CC[C@]12C` (stereo partly specified), the fold change in assay [1] (setting [3]) is 0.855 (inactive); in assay [1] (setting [4]), 0.887. Moreover, the results for the cell count in assay [1] (setting [5]) and in assay [1] (setting [6]) were 7760 and 9080, respectively. The z-score is -0.195 (inactive) in assay [2] (setting [7]) and -0.141 in assay [2] (setting [8]).

For `O=C(NCC(O)CO)c1ccncc1Nc1ccc(I)cc1F` (stereo unspecified), the fold change in assay [1] (setting [3]) is 1.05 (inactive); in assay [1] (setting [4]), 0.75. The cell count was found to be 3270 in assay [1] (setting [5]) and 3120 in assay [1] (setting [6]). For the same compound, the z-score in assay [2] (setting [7]) is -0.688 (inactive); in assay [2] (setting [8]), -1.18.

Turning to `CC1OC(O)C(O)C(O)C1O` (stereo unspecified), the figures for the fold change in assay [1] (setting [3]) and in assay [1] (setting [4]) were 0.984 (inactive) and 1, respectively. In addition, the cell count is 7230 in assay [1] (setting [5]) and 7350 in assay [1] (setting [6]). For the same compound, the figures for the z-score in assay [2] (setting [7]) and in assay [2] (setting [8]) were -0.0523 (inactive) and -0.0922, respectively.

Regarding `CCN1C(=CC(C)=O)Sc2ccc(OC)cc21`, the fold change in assay [1] (setting [3]) was 0.889 (inactive); in assay [1] (setting [4]), 0.354. The figures for the cell count in assay [1] (setting [5]) and in assay [1] (setting [6]) were 6850 and 7700, respectively. The z-score is 0.342 (inactive) in assay [2] (setting [7]) and 1.67 in assay [2] (setting [8]).

With `CCCCc1ncc(C=C(Cc2cccs2)C(=O)O)n1Cc1ccc(C(=O)O)cc1`, the fold change in assay [1] (setting [3]) is 0.858 (inactive); in assay [1] (setting [4]), 0.882. Besides, the cell count was determined as 8440 in assay [1] (setting [5]) and 9840 in assay [1] (setting [6]). The z-score in assay [2] (setting [7]) was -0.00421 (inactive); in assay [2] (setting [8]), -0.115.

With `CCNC(=O)C1OC(n2cnc3c(N)nc(NCCc4ccc(CCC(=O)O)cc4)nc32)C(O)C1O` (stereo unspecified), the results for the fold change in assay [1] (setting [3]) and in assay [1] (setting [4]) were 1.01 (inactive) and 0.733, respectively. For the same compound, the cell count came to 7450 in assay [1] (setting [5]) and 7360 in assay [1] (setting [6]). Also, the z-score in assay [2] (setting [7]) was 0.177 (inactive); in assay [2] (setting [8]), -0.329.

For `COC1C=CO[C@@]2(C)Oc3c(C)c(O)c4c(O)c(c(C=NN5CCN(C)CC5)c(O)c4c3C2=O)NC(=O)C(C)=CC=CC(C)C(O)C(C)C(O)C(C)C(OC(C)=O)C1C` (stereo partly specified), the fold change in assay [1] (setting [3]) is 0.973 (inactive); in assay [1] (setting [4]) it was 0.46. For the same compound, the cell count in assay [1] (setting [5]) came out at 7970; in assay [1] (setting [6]), 8200. Also, the z-score in assay [2] (setting [7]) is -0.298 (inactive); in assay [2] (setting [8]) it was 0.515.

On to `CCC1OC(=O)C(C)C(OC2C[C@@](C)(OC)C(O)C(C)O2)C(C)C(OC2OC(C)CC(N(C)C)C2O)[C@](C)(O)CC(C)CN(C)C(C)C(O)[C@]1(C)O` (stereo partly specified), for which the figures for the fold change in assay [1] (setting [3]) and in assay [1] (setting [4]) were 0.925 (inactive) and 0.82, respectively. Moreover, the results for the cell count in assay [1] (setting [5]) and in assay [1] (setting [6]) were 8110 and 8770, respectively. The z-score is -0.213 (inactive) in assay [2] (setting [7]) and 0.708 in assay [2] (setting [8]).
